The whole screen tested about 110,000 compounds, of which about 1,400 (1.3%) were called active. Only a selection was taken, and actives are over-represented in it overall. A number with no mark means an inactive call.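 Rule for the calls: active = Z score or B-score, a plate-position-corrected score, falls beyond the plate's 99.7% confidence bounds, in either direction; inactive = both scores lie inside the 99.7% bounds.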
Biological target: Sodium-dependent dopamine transporter (Homo sapiens) (UniProt Q01959)
Sequence (Q01959 whole entry, looked up): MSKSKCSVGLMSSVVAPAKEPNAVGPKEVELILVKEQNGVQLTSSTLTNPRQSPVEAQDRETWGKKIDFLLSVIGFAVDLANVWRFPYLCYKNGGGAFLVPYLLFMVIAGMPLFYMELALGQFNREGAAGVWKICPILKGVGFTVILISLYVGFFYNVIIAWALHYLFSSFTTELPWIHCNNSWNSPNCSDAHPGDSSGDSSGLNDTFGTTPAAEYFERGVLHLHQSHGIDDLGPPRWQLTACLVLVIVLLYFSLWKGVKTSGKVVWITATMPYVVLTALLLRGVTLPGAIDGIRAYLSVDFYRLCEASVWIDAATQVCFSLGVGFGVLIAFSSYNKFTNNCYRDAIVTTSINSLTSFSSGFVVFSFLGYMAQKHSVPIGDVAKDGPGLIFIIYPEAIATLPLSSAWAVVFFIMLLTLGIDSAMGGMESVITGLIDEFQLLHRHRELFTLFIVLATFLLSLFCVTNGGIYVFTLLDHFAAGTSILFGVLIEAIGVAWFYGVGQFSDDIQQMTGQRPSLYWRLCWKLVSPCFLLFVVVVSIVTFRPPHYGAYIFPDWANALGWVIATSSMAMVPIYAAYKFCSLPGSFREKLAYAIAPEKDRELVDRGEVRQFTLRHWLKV
Test: changed hDAT dopamine uptake under cocaine IC80, either direction, primary screen, cocaine antagonist project, cell-based, LLC-PK1 hDAT, [14C]-dopamine uptake, MLSMR (AID 449768);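 note: scored against the spread of the other compound wells on the same plate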
Details: LLC-PK1 hDAT cells, [14C]-dopamine uptake with cocaine IC80; at 10 µM; actives deviate in either direction

Compound | B-score
O=C(CC(O)(C(F)(F)F)C(F)(F)F)Nc1ccc(Cl)c(Cl)c1 | -6.33 (active)
O=C1N[C@H](Cc2ccccc2)C(=O)N[C@H]1Cc1cn(S(=O)(=O)c2ccccc2)c2ccccc12 | -1.21
Cc1ccc(C(=O)N/N=C/c2sc(=O)n(Cc3cccc(C(=O)O)c3)c2Cl)cc1 | 0.653
CCO[C@@H]1OC(C(=O)NCc2nc3ccccc3[nH]2)=C[C@H](C2CCCCC2)[C@H]1CCCO | 0.35
Cc1ccc(OCC(=O)Nc2ccc(-c3nc4ncccc4o3)cc2)cc1 | -8.77 (active)
O=S(=O)(c1cccc(-c2nnc(SC(F)F)n2-c2ccccc2)c1)N1CCCCC1 | -7.23 (active)
CCOc1cc(C(=O)N2CCc3cc(OC)c(OC)cc3C2)ccc1OC(F)F | 0.798
CCO[C@@H]1OC(C(=O)NC2CC2)=C[C@H](C)[C@H]1CCCO | 0.173
CC(Sc1nc2c([nH]c3ccccc32)c(=O)n1C)c1ccccc1 (stereo not given) | 0.73
CCCc1nc2ccccc2c(C(=O)OCc2nnc(-c3cc(OC)c(OC)c(OC)c3)o2)c1CC | 0.135
OCC[C@H]1C[C@H](O)[C@@H](O)[C@]2(CCCCO2)O1 | -1.31
COC(=O)C1=C(N)Oc2cc(C)oc(=O)c2C1c1cccnc1 (stereo not given) | 0.0204
C#CCO[C@@H]1C[C@H](n2cnc3c(=O)[nH]c(NC(=O)C(C)C)nc32)O[C@@H]1CO | 0.438
C#CCOCCOCCOCCNc1nc(N2CCN(C(=O)C([C@@H](C)CC)n3cc(C(N)COC(=O)C(F)(F)F)nn3)CC2)nc(N2CCN(C(=O)[C@H](Cc3ccc(O)cc3)n3cc(C(N)[C@H](C)CC)nn3)CC2)n1 (stereo not given in full) | -0.939
Cc1ccc2nc(NC(=O)C3CCN(S(=O)(=O)c4ccc5c(c4)oc(=O)n5C)CC3)sc2c1 | -0.00508
CC1=C(N2CCN(c3ncccn3)CC2)CCC1=O | 0.343
O=C1NC[C@@H](Cc2ccc(O)cc2)N(CCc2cccc(F)c2)C1=O | 0.0299
CC1(c2nnc(-c3ccncc3)o2)CC(c2cccnc2)=NO1 (stereo not given) | -0.313
CN1CCN(C(=O)C2=C[C@H](c3ccc4c(c3)OCO4)C[C@H](OCc3ccc(CO)cc3)O2)CC1 | 0.0245
C/C=C(/C)C(=O)O[C@@H]1c2cc3c(c4c2[C@@]2(CO4)C(=O)C(OC)=C(OC)C=C2C[C@@H](C)[C@H]1C)OCO3 | -0.0544
CCCOc1ccccc1C1CC(=O)Nc2cc3c(cc21)OCO3 (stereo not given) | -1.06
CC(=O)N[C@H]1[C@H]([C@H](O)[C@H](O)CO)OC(C(=O)O)=C[C@@H]1O | 0.169

Compound | B-score
CC/C=C/C(=O)N1CC2(CC(c3cccc(NC(=O)CC)c3)=NO2)C[C@H]1C(N)=O (stereo not given in full) | 0.271
CCN1C(=O)N[C@@H](CCc2ccccc2)C(C(=O)OC)=C1C | 0.0945
COc1ccc(C#Cc2c(-c3ccc(OC)cc3)oc3ccc(-c4ccc5c(c4)OCO5)cc23)cc1 | 0.0246
C#CCNC(=O)C1=C[C@@H](c2ccccc2)[C@H](CCCO)[C@@H](OCC)O1 | -0.204
Cc1nc(-c2ccc(Cl)cc2)sc1C1(C)CC(c2ccccc2F)=NO1 (stereo not given) | -0.519
COC(=O)c1ccc(C(=O)OC)c(NC(=S)N2CCCCC2)c1 | 0.301
CC(C)CC(CO)N1CCN(C(=O)c2ccc(Cl)cc2Cl)CCC1=O (stereo not given) | -0.933
CCCc1nnc(NC(=O)CN2C(=O)c3ccccc3S2(=O)=O)s1 | -0.746
CNC(=O)c1ccc2nc(NC(C)=O)sc2c1 | -0.144
C=CCSc1nnc2c(n1)-c1cccc3cccc-2c13 | 0.0257
CCOC(=O)N1CCN(C(=O)c2ccc(S(=O)(=O)c3ccc(C)cc3)c(NC(C)=O)c2)CC1 | -7.14 (active)
Cc1ccc(Cn2nnc3c(=O)n(CC(=O)N4CCCCC4)cnc32)cc1 | 0.247
COc1ccccc1NC(=O)CSc1nnc(C)n1CC1CCCO1 (stereo not given) | -0.675
Cc1cc(C)n(-c2ccc(Cl)c(C(=O)O)n2)n1 | -1.42
CC(=O)Nc1cc(C(=O)O)ccc1S(=O)(=O)c1ccc(Cl)cc1 | -0.803
Cc1ccc(/C=N/NC(=O)C(NC(=O)c2ccccc2)c2n[nH]c(=O)c3ccccc23)cc1 (stereo not given) | 5.41 (active)
Cc1ccc(-c2cc(=O)c3ccc(F)cc3[nH]2)cc1 | 0.343
C[C@]1(C(=O)NCCc2c[nH]c3ccccc23)C=C[C@@H](Cc2ccccc2)N1C(=O)c1ccccc1 | 2.48 (active)
CCOC(=O)c1ccc(N2C(=O)CC(N(C)Cc3ccccc3)C2=O)cc1 (stereo not given) | -0.402
COc1cc(C2C(C(=O)c3ccc(C)o3)=C(O)C(=O)N2CCc2ccccc2)ccc1O (stereo not given) | -5.4 (active)
COC(=O)C1=C(C)Nc2ncnn2C1c1cccnc1 (stereo not given) | 0.0386
Cc1c(C(=O)CN2CCOCC2)[nH]c2ccccc12 | -1.19

Compound | B-score
c1ccc(-c2[nH]ncc2-c2nc3ccccc3[nH]2)cc1 | 0.018
COc1cccc(N2C(=O)C3CCCN3C2c2ccc(F)cc2)c1 (stereo not given) | -0.103
O=C(Nc1ccon1)c1cccc(Cl)c1 | 0.0619
O=C(Nc1ccccc1[N+](=O)[O-])C1C(c2ccccc2)=C1c1ccccc1 | -0.499
Cc1nc(SCC(=O)N2CC(=O)Nc3ccccc32)c2c(C)c(C)sc2n1 | 2.75 (active)
CC(=O)c1sc(NC(=O)c2cccc3ccccc23)nc1C | 1.43
Oc1c(Cl)cc(Cl)c(Cl)c1Cc1c(O)c(Cl)cc(Cl)c1Cl | -5.94 (active)
O=C(Nc1nc2ccc(S(=O)(=O)N3CCCC3)cc2s1)C1CCCO1 (stereo not given) | 2.39 (active)
C#CCOCCOCCOCCNc1nc(N2CCN(C(=O)[C@H](CCC(=O)O)n3cc(C(N)CO)nn3)CC2)nc(N2CCN(C(=O)[C@H](CCCCN)n3cc(C(N)CC(C)C)nn3)CC2)n1 (stereo not given in full) | -0.496
Cc1ccc(OCC(=O)Nc2ccc(-c3nnc(-c4ccco4)o3)cc2)cc1 | -0.0188
CCC1SC2=NCCN2C1(O)c1ccc(Cl)cc1 (stereo not given) | -5.92 (active)
CCOC(=O)N1CCN(C(=O)c2ccc3c(c2)N(Cc2ccc(C)cc2)CCS3)CC1 | 0.333
CC(C)n1cnc2c(Nc3cccc(Cl)c3)nc(N(CCO)CCCO)nc21 | 0.4
CCc1nnc(SCc2cccc(F)c2)nc1CC | -0.0254
CCN(CC)C(=O)CSc1ncnc2c1cnn2-c1ccccc1 | 3.2 (active)
CC[C@@H](C)[C@@H](C(=O)N1CCN(C(=O)OC(C)(C)C)CC1)n1cc(CCC(=O)O)nn1 | -0.83
NC(=O)CC[C@@H]1NC(=O)[C@H](CO)NC(=O)c2cc([N+](=O)[O-])cc(I)c2NCC[C@@H](C(N)=O)NC1=O | -0.848
CC(C)C[C@H](CO)Nc1nc(N(C)c2cccc(Cl)c2)c2ncn(C(C)C)c2n1 | 2.72 (active)
Cc1cc(C)cc(OCC(=O)Nc2nc3ccc([N+](=O)[O-])cc3s2)c1 | 0.303
Cc1cc(C)cc(N(C(C)C(=O)Nc2c(C)n(C)n(-c3ccccc3)c2=O)S(C)(=O)=O)c1 (stereo not given) | -0.551
CCCCCC(=O)Nc1ccc2oc(-c3ccncc3)nc2c1 | 1.15
COc1ccc2c(c1)CCNC2Cc1ccc(OC)c(O)c1 (stereo not given) | -0.654

Compound | B-score
O=C(Nc1cccc(-c2nc3ncccc3o2)c1)c1ccco1 | 0.346
Cc1nc(SCC(=O)Nc2cc(C)on2)c2c(C)c(C)sc2n1 | 0.457
NCCCC[C@@H]1NC(=O)[C@H](CCC(=O)O)NC(=O)c2cc([N+](=O)[O-])cc(I)c2NCC[C@@H](C(N)=O)NC1=O | -0.534
Cc1ccccc1NC(=O)c1cc(S(=O)(=O)N2CCOCC2)cs1 | -3.41 (active)
Nc1nonc1-c1nc2ccccc2n1CCC(=O)O | 0.142
CCOC(=O)c1cc2ccccc2nc1C | 0.593
Nc1nnc(SCCN2C(=O)c3ccccc3S2(=O)=O)s1 | 2.06 (active)
Cc1ccc(C(=O)Nc2ccccc2C(=O)NC2CCCCC2)cc1S(=O)(=O)N1CCOCC1 | -0.00206
C=C1CCN([C@H](C(=O)NCc2cc(OC)c(OC)c(OC)c2)C(C)C)S(=O)(=O)c2ccccc21 | 1.09
O=c1[nH]snc1-c1c(Cl)cccc1Cl | 1.69
C=CCNC(=O)c1ccc2c3n(nc2c1)-c1ccc(C)cc1CO3 | -0.154
Cc1noc(C)c1CSCC(=O)Nc1nc2ccc(Oc3ccccc3)cc2s1 | 3.18 (active)
COc1ccc(-c2nc3c(s2)CCc2onc(-c4ccc(Br)cc4)c2-3)cc1 | -0.269
COc1ccc(C(CC(=O)N2CCN(c3ccccc3)CC2)c2c(O)cc(OC)cc2OC)cc1 (stereo not given) | 1.37
N#CCc1c(C#N)c(N)nc(N2CCCC2)c1C#N | -0.528
Cn1c(=O)cc(OCCCC(=O)N2CCN(Cc3ccc4c(c3)OCO4)CC2)c2ccccc21 | -0.011
C=CC(COCc1ccccc1)N(Cc1ccccc1)S(=O)(=O)c1ccccc1Br (stereo not given) | -0.104
COCC(=O)Nc1nnc(COc2ccccc2)s1 | -0.411
C[C@@H](C(=O)N1CCNCC1)n1cc(CCC(=O)O)nn1 | -0.0383
